PubChem BioAssay AID1159580 (chemical genetic matrix, 2015)
In all, about 5,500 compounds went through this assay and about 2,000 (36%) were called active. Roughly 18% stayed inconclusive and do not appear here. Rule as the data show it: active = normalized growth mostly below about 0.91 (no sharp cut-off); inconclusive = no clear call, values can overlap the other calls; inactive = mostly above about 0.92. The list shows a part of the results.

Assay: chemical genetic growth profiling, strain panel (AID 1159580);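 also: tested at 20 µM; growth read once vehicle control cultures reached saturation at 30 °C; 1 = growth at the plate median or of vehicle wells; lower values mean less growth of the strain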
Conditions: S. cerevisiae deletion strains, growth OD

Measured: normalized growth

CN(C)C(N)=NCCC[C@H](N)C(=O)O
inactive: locus YAL013W, strain DEP1, active compounds read low 1 | locus YAL040C, strain CLN3, active compounds read low 0.998 | locus YCL061C, strain MRC1 (second series), active compounds read low 1.01 | locus YDR150W, strain NUM1, active compounds read low 0.997 | locus YDR363W, strain ESC2, active compounds read low 1.04 | locus YER002W, strain NOP16, active compounds read low 0.979 | locus YJR075W, strain HOC1, active compounds read low 1.01 | locus YMR307W, strain GAS1, active compounds read low 1.01 | locus YNL128W, strain TEP1, active compounds read low 0.988 | locus YNL175C, strain NOP13, active compounds read low 1 | locus YNL197C, strain WHI3, active compounds read low 1.02 | locus YNL224C, strain SQS1, active compounds read low 0.984 | locus YOR083W, strain WHI5 (second series), active compounds read low 0.988 | locus YPL055C, strain LGE1, active compounds read low 1.03 | locus YPL241C, strain CIN2, active compounds read low 1
